The campaign covered roughly 360,000 compounds. About 1,300 (0.36%) were called active. This excerpt belongs to a sample that is enriched for actives. Values without a mark were called inactive.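 Rule for the calls: active = corrected activity change at or below -50% at 5 µM; inactive = the rest.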

This test is described as follows: cytotoxicity in KKLEB CF airway cells, primary screen, cytotoxicity control for CF NF-kB inhibitor project, cell-based, uHTS, fluorescence assay plates (AID 602141). The note with it: KKLEB CF airway cells viability, ATPlite luminescence, overnight; at 5 µM; stronger effect = lower value; cells stimulated with P. aeruginosa culture filtrate. (In general: In ATP-based viability assays light output follows the ATP content of the culture.)
`O=C(Nc1cccc(Cl)c1)Nc1ccccc1NS(=O)(=O)c1cccs1`: the activity change (cytotoxicity) is 13.5%. The figure for `CN(CC(=O)NCCc1ccccn1)S(=O)(=O)c1ccc(Cl)cc1` is 10.8%; for `CCOC(=O)c1cnc(COc2ccccc2Cl)[nH]c1=O` it is 4.6%. As to `COc1ccc(CN(C(=O)c2cccs2)c2nccs2)cc1OC`, the activity change (cytotoxicity) was 5.6%. In the case of `Cc1cccc(C)c1NC1=NC(=S)N(c2ccc(N(C)C)cc2)C1(C)C`, the activity change (cytotoxicity) is -3.7%.

As for `COc1ccc(C2CC(=O)C=C(NCC3CCCO3)C2)cc1` (centres undefined), the activity change (cytotoxicity) is 0%. The same measure for `CN(CC(=O)NNC(=O)CNC(=O)c1ccccc1Cl)S(=O)(=O)c1ccc(Cl)cc1`: -61.3% (active).

For the compound `C=CCn1c(C2CC(=O)N(c3ccc(C)cc3)C2)nc2ccccc21` (centres undefined), the activity change (cytotoxicity) was 1.2%. `O=C(Nc1ccccc1Cl)c1ccccc1S(=O)(=O)c1ccccc1[N+](=O)[O-]`: the activity change (cytotoxicity) was 4.2%.

With `COc1ccc(S(=O)(=O)NC(CC(=O)NCc2ccccc2OC)c2ccco2)cc1` (centres undefined), the activity change (cytotoxicity) is 5%. As to `O=C(Nc1ccccc1Cl)/C(Cl)=C(\Cl)S(=O)c1ccccc1` (centres undefined), the activity change (cytotoxicity) is -100% (active). Regarding `Cc1ccc(S(=O)(=O)N(C)C)cc1NC(=O)CN1c2cccc3cccc(c23)S1(=O)=O`, the activity change (cytotoxicity) is -28.1%. The same measure for `Nc1ncnc2c1ncn2[C@@H]1O[C@H](C(=O)NS(=O)(=O)c2c(Cl)nc3sccn23)[C@@H](O)[C@H]1O`: -8.7%; for `COC(=O)/C=C\C(=O)Nc1cccc([N+](=O)[O-])c1`: -64.1% (active); for `CCN1CCN(C(=O)CN(C)S(=O)(=O)c2ccc(OC)cc2)CC1`: 3.4%.

`CCN(CC)c1nc(-c2ccccc2)cc(C(F)(F)F)c1C#N`: the activity change (cytotoxicity) is 9.1%. On to `CCOC(=O)C1CCCN(C(=O)C2CCN(c3nnc(-n4cccc4)s3)CC2)C1` (centres undefined), for which the activity change (cytotoxicity) was -8.3%. In the case of `O=C1/C(=C\c2ccc([N+](=O)[O-])cc2)CS(=O)(=O)C/C1=C/c1ccc([N+](=O)[O-])cc1`, the activity change (cytotoxicity) was -101% (active).

Consider `CCOC(=O)NC(=O)C(=CNc1cccc(OC)c1)C(=O)NC(=O)OCC`, for which the activity change (cytotoxicity) was 17.8%. Turning to `Cc1ccc(S(=O)(=O)N(CC(=O)Nc2cccc([N+](=O)[O-])c2)Cc2ccc(Cl)cc2)cc1`, the activity change (cytotoxicity) was 10.5%. Consider `COC(=O)c1sc(-c2ccc(C(C)(C)C)cc2)cc1NC(=O)/C=C/C(=O)O`, for which the activity change (cytotoxicity) is -51.8% (active). With `O=C(Nc1cccc2ccccc12)NC1CC1`, the activity change (cytotoxicity) was 1%. As to `COc1cccc(OC)c1C(=O)Nc1ccc(Cc2ccncc2)cc1`, the activity change (cytotoxicity) was -3.9%.

Regarding `O=C(NNC(=O)c1ccc(-n2cncn2)c([N+](=O)[O-])c1)c1ccccc1`, the activity change (cytotoxicity) was 9.1%. The same measure for `Clc1ccc(COn2c(-c3ccc(Cl)cc3Cl)nc3ncccc32)cc1`: 1.3%; for `CCCOc1ccc(C(=O)C(CCC(CNCC)C(=O)c2ccc(OCCC)cc2)CNCC)cc1` (centres undefined): -58.6% (active); for `Cc1ccccc1OCC(=O)Nc1nc(C)c(C(=O)N(C)C)s1`: 2.2%. For `CC(C)Nc1nc(NCCOc2ccccc2Cl)c2sccc2n1`, the activity change (cytotoxicity) is -5.6%. In the case of `COc1ccc(NS(=O)(=O)c2ccc(N3CCOCC3)c(NC(=O)/C=C/C(=O)O)c2)cc1`, the activity change (cytotoxicity) was 17.8%. `COc1ccc(NC(=O)/C(Cl)=C(/Cl)S(=O)Cc2ccc(C)cc2)cn1` (centres undefined): the activity change (cytotoxicity) was -105% (active). `O=C(Nc1cc(S(=O)(=O)N2CCCCC2)ccc1Cl)C1COc2ccccc2O1` (centres undefined): the activity change (cytotoxicity) was -14%. The same measure for `O=C(O)c1cccnc1Sc1ncnc2sc3c(c12)CCC3`: 15.9%; for `O=C(Nc1cccc(C(=O)NC2CC2)c1)c1ccc(F)c(S(=O)(=O)N2CCOCC2)c1`: -2.3%; for `O=C(COC(=O)c1ccccc1NC(=O)c1ccco1)Nc1ccc2c(c1)OC(F)(F)O2`: -4.2%.

With `O=C(Nc1ccncc1)c1c(F)cccc1F`, the activity change (cytotoxicity) is -51.3% (active). The same measure for `O=C(CC1CCCCC1)Nc1c2c(nn1-c1ccc(F)cc1)CS(=O)(=O)C2`: -3.9%; for `C[C@@H]1CN([C@H](C)CO)C(=O)c2cc(NC(=O)NC3CCCCC3)ccc2O[C@H]1CN(C)S(C)(=O)=O`: 2.2%. On to `c1csc(CN2CCN(Cc3cccs3)C2c2cccs2)c1`, for which the activity change (cytotoxicity) is 0%. The same measure for `Cc1ccc(NC(=O)C(c2ccccc2)N2CCN(C(=O)c3ccco3)CC2)cc1` (centres undefined): 19.2%; for `CC(C)N(Cc1nc(-c2ccc3c(c2)OCO3)no1)CC1CCC(=O)N1` (centres undefined): 7.7%.

For the compound `CCn1c(SCC(=O)Nc2ccc(Br)cc2)nc2sc3c(c2c1=O)CCN(C)C3`, the activity change (cytotoxicity) is 9.6%.

As to `Cc1csc(NC(=O)CSc2nc(=O)cc(N)n2-c2ccc(F)cc2)n1`, the activity change (cytotoxicity) is -0.9%. Consider `COc1cc(NC(=O)c2ccccc2NS(=O)(=O)c2ccc(Cl)s2)cc(OC)c1`, for which the activity change (cytotoxicity) was -57.2% (active). For the compound `CCCN(CCC)C(=S)Nc1cc(C(=O)OC)ccc1C(=O)OC`, the activity change (cytotoxicity) is -5.9%. In the case of `CCCc1ccc(OCCNC(=O)c2ccccc2Br)cc1`, the activity change (cytotoxicity) is -6.1%. For the compound `COc1ccc(-c2c(C#Cc3ccsc3)c3cc(-c4ccc(CN5CCOCC5)cc4)ccc3n2C)cc1`, the activity change (cytotoxicity) is -4.5%.

Consider `Cc1ccc(C=O)c([B-](F)(F)F)c1`, for which the activity change (cytotoxicity) was 7.5%. Turning to `COc1ccc(/C=C/C(=O)NC(=S)N2CCCC(C(N)=O)C2)cc1` (centres undefined), the activity change (cytotoxicity) was -10.3%. The same measure for `Cc1ccc(CS(=O)(=O)c2ncc(Cl)c(C(=O)Nc3nnc(C)s3)n2)cc1`: -93.7% (active); for `CCOc1ccc(C(=O)NC(C(=O)NCc2ccccn2)C(C)C)cc1` (centres undefined): -1.5%; for `O=C(N/N=C/c1ccccn1)c1cccc(NC(=O)c2ccc(Cl)cc2)c1`: -1.1%. Regarding `Cc1c(NC(=O)CN(C)CC(=O)Nc2ccc(F)c(F)c2F)c(=O)n(-c2ccccc2)n1C`, the activity change (cytotoxicity) was 5.4%. On to `C=CCNC(=S)NNC(=O)COc1c(Cl)cc(Cl)cc1Cl`, for which the activity change (cytotoxicity) was -16.4%. In the case of `COc1ccc(CC(=O)Nc2ccc(-c3nnc(-c4ccc(C)cc4)o3)cc2)cc1`, the activity change (cytotoxicity) was -56.3% (active). The figure for `O=C(NCC1CCCO1)c1ccccc1-c1nc(-c2ccccc2Cl)no1` (centres undefined) is -12.9%; for `CN(C(=O)Nc1ccc(Cl)cc1)n1cnc2ccccc2c1=O` it is 6.1%; for `NC(c1ccccc1)c1csc(NC(=O)Nc2cccc(C(F)(F)F)c2)n1` (centres undefined) it is -17.2%. For the compound `O=C(CSc1nnc(N2CCOCC2)n1-c1cccc(F)c1)N1CCN(c2ccccn2)CC1`, the activity change (cytotoxicity) is -2.4%. Take `CC(=O)Nc1cccc(-c2cc(NC=O)c3ncc(-c4ccc(F)c(Cl)c4)n3c2)c1`: the activity change (cytotoxicity) was 0.8%.

For the origin of these results see PubChem BioAssay AID602141 (Sanford-Burnham Center for Chemical Genomics, 2011).
